Data taken from PubChem BioAssay (EPA / NIEHS).
Calls of active or inactive are those of the source. The calls were made as follows: active = hit-call score of the fitted dose curve at least 0.9, where 1 is the maximum; inactive = score below 0.9.

Tests used:
[1] = biological target: Bile acid receptor (Homo sapiens) (UniProt Q96RI1); assay: ATG_IR1_CIS: Attagene CIS-FACTORIAL HepG2 Assay for human Nuclear Receptor Subfamily 1 Group H Member 4 (NR1H4), IR1 submotif (AID 2282946); conditions: IR1 reporter transcription, actives raise or lower the signal
Bile acid receptor (Homo sapiens), sequence (Q96RI1 whole entry, looked up): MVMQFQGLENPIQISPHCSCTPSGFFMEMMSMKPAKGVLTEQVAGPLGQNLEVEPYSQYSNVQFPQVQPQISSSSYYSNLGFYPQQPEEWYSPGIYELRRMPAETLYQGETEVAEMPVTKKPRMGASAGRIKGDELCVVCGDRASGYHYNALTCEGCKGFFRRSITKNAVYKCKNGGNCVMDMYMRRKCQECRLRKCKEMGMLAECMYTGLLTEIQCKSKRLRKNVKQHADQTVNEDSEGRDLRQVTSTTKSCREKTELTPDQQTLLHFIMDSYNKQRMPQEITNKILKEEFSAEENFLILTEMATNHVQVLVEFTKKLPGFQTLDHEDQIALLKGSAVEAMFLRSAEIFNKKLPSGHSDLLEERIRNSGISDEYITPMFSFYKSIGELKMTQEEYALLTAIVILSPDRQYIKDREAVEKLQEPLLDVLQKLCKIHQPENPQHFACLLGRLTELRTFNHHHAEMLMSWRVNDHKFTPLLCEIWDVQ
Method in brief: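 Readout: reporter transcript levels by RT-PCR with fluorescent capillary electrophoresis, from HepG2 cells transiently transfected with multiplexed cis-regulated reporters and dosed 24 h. Gain- or loss-of-signal fitted versus DMSO negative control.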

[2] = ATG_GRE_CIS: Attagene CIS-FACTORIAL HepG2 Assay for human Glucocorticoid Response Elements (GRE) (AID 2282947); conditions: HepG2 GRE cis-reporter, Attagene multiplex mRNA; actives raise or lower the signal
Method in brief: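 HepG2, transient cis-reporter transfection, 24 h. Reporter mRNA: RT-PCR then CE, fluorescence. Fit both directions vs DMSO.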

[3] = ATG_ISRE_CIS: Attagene CIS-FACTORIAL HepG2 Assay for human Interferon Regulatory Factor 1 (IRF1) binding to an Interferon-Stimulated Response Element (ISRE) (AID 2282948); conditions: HepG2 ISRE cis-reporter (Attagene), mRNA transcription readout; actives raise or lower the signal
Method in brief: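 Uses HepG2 liver cells transfected with cis-regulated reporters and measures mRNA 24 h post-dosing through RT-PCR, primer-extension labelling and capillary electrophoresis, with DMSO as negative control.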

[4] = ATG_M_32_CIS: Attagene CIS-FACTORIAL HepG2 Assay for M32 Transcription Factor (Internal Marker) (AID 2282949); conditions: HepG2 Attagene cis-factorial M32 reporter, mRNA; actives raise or lower the signal;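 also: background control marker of the multiplexed CIS panel rather than a real target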
Method in brief: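 Using DMSO as baseline, bidirectional curve fits were applied to reporter mRNA signals. These came from transiently transfected HepG2 cells exposed for 24 h, with RNA analysed by RT-PCR, FAM primer extension, HpaI digestion and CE.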

[5] = ATG_M_06_CIS: Attagene CIS-FACTORIAL HepG2 Assay for M06 Transcription Factor (Internal Marker) (AID 2282950); conditions: HepG2 Attagene CIS-FACTORIAL M06 internal marker reporter; actives raise or lower the signal
Method in brief: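 Read-out is fluorescence of labelled reporter cDNA fragments resolved by capillary electrophoresis after RT-PCR. Cells: HepG2 carrying transfected cis-promoter reporter units, treated 24 h. Gain or loss of signal fitted relative to DMSO.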

[6] = biological target: Hypoxia-inducible factor 1-alpha (Homo sapiens) (UniProt Q16665); assay: ATG_HIF1a_CIS: Attagene CIS-FACTORIAL HepG2 Assay for human Hypoxia Inducible Factor 1 (HIF1A) (AID 2282951); conditions: HepG2 Attagene cis-factorial HIF1a reporter transcription; actives raise or lower the signal
Hypoxia-inducible factor 1-alpha (Homo sapiens), sequence (Q16665 whole entry, looked up): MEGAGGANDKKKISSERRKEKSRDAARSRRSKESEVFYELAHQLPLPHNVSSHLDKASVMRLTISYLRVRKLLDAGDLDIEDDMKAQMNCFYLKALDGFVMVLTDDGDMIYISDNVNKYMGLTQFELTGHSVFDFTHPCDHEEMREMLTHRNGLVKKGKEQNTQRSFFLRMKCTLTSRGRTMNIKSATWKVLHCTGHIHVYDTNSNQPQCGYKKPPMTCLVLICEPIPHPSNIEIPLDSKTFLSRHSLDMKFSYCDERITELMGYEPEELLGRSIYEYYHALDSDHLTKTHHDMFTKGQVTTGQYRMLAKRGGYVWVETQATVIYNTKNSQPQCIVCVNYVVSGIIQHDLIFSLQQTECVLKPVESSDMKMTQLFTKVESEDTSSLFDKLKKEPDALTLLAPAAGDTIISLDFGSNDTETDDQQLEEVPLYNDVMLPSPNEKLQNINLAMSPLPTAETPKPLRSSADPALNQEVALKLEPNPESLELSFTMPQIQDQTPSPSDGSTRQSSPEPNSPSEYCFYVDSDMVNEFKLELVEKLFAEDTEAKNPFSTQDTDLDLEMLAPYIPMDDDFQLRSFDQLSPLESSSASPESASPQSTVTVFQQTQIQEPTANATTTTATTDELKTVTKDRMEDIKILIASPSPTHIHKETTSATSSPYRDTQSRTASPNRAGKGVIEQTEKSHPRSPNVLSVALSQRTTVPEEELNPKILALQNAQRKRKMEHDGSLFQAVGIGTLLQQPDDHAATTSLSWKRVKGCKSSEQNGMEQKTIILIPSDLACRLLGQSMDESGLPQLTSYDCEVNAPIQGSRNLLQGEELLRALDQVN
Method in brief: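 Activity is fitted in both directions relative to DMSO. Reporter transcripts are read by RT-PCR, fluorescent primer extension and capillary electrophoresis after 24 h chemical treatment. The cells are HepG2 carrying transiently transfected cis-element-driven reporter units responding to endogenous factors.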

[7] = biological target: Hepatocyte nuclear factor 6 (Homo sapiens) (UniProt Q9UBC0); assay: ATG_HNF6_CIS: Attagene CIS-FACTORIAL HepG2 Assay for human Hepatocyte Nuclear Factor 6 (HNF6) (AID 2282952); conditions: HepG2 Attagene cis-factorial HNF6 reporter transcription; actives raise or lower the signal
Hepatocyte nuclear factor 6 (Homo sapiens), sequence (Q9UBC0 whole entry, looked up, the tested form may be a part): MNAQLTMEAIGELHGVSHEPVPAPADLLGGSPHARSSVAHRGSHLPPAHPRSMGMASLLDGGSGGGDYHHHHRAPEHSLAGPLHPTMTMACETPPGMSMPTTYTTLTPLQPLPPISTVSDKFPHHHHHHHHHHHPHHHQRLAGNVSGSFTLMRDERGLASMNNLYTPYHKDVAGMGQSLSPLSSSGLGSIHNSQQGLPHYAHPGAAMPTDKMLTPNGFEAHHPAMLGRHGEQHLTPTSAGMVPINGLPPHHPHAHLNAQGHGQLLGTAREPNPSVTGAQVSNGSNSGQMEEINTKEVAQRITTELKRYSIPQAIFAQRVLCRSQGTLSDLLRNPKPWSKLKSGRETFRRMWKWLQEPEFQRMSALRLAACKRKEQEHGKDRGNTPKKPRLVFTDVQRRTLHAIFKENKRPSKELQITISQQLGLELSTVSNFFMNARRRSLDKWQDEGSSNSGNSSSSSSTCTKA
Method in brief: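 First, HepG2 cells were transfected with the multiplexed cis reporter library and dosed with chemical for 24 h. Next, RNA was reverse-transcribed, PCR-amplified and fluorescently labelled. Finally, HpaI-digested fragments were read by capillary electrophoresis.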

[8] = biological target: Heat shock factor protein 1 (Homo sapiens) (UniProt Q00613); assay: ATG_HSE_CIS: Attagene CIS-FACTORIAL HepG2 Assay for human Heat Shock Transcription Factor 1 (HSE) (AID 2282953); conditions: HepG2 HSE cis-reporter, Attagene RNA transcription; actives raise or lower the signal
Heat shock factor protein 1 (Homo sapiens), sequence (Q00613 whole entry, looked up): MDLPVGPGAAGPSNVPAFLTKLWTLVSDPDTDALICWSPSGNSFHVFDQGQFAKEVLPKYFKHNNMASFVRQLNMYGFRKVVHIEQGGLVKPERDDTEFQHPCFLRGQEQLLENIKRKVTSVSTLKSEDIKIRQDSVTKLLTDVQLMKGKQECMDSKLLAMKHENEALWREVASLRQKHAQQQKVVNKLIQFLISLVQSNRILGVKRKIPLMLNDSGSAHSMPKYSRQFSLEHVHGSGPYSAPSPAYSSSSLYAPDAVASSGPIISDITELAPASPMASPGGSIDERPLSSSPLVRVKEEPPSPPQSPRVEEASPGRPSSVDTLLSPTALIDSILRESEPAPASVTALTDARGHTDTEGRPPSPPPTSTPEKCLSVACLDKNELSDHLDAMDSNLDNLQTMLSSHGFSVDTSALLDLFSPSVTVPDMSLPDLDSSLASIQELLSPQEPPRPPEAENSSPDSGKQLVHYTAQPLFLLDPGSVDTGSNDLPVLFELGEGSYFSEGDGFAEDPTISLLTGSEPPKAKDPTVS
Method in brief: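 HepG2, transient MRTU transfection, cis-promoter reporters (endogenous TF activity). 24 h compound. RNA → oligo(dT) RT → PCR → 6-FAM primer extension → HpaI cut → CE. Bidirectional fit vs DMSO.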

[9] = ATG_MRE_CIS: Attagene CIS-FACTORIAL HepG2 Assay for human Metal Responsive Element (MRE) (AID 2282954); conditions: HepG2 MRE cis-reporter transcription, Attagene multiplex; actives raise or lower the signal
Method in brief: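 Readout: capillary electrophoresis of 6-FAM-labelled, HpaI-digested RT-PCR reporter products. System: HepG2 cells carrying transient multiplexed cis reporters, dosed 24 h. Analysis: bidirectional fit, DMSO baseline.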

[10] = ATG_PBREM_CIS: Attagene CIS-FACTORIAL HepG2 Assay for human Phenobarbital-responsive Enhancer Module (PBREM) (AID 2282955); conditions: HepG2 PBREM cis-reporter, Attagene multiplexed transcription; actives raise or lower the signal
Method in brief: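 Endogenous transcription factor activity was read from reporter transcripts in transiently transfected human HepG2 liver cells after 24 h dosing. RT-PCR products were fluorescently labelled, HpaI-cut and sized by capillary electrophoresis; activity fitted bidirectionally against DMSO baseline.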

## Cc1ccc(OC(=O)CC(C)C)cc1
[1]
  outcome: inactive
[2]
  outcome: inactive
[3]
  outcome: inactive
[4]
  outcome: inactive
[5]
  outcome: inactive
[6]
  outcome: inactive
[7]
  outcome: inactive
[8]
  outcome: inactive
[9]
  outcome: inactive
[10]
  outcome: inactive

## NC(=O)N=NC(N)=O
[1]
  outcome: inactive
[2]
  outcome: inactive
[3]
  outcome: inactive
[4]
  outcome: inactive
[5]
  outcome: inactive
[6]
  outcome: inactive
[7]
  outcome: inactive
[9]
  outcome: inactive
[10]
  outcome: inactive

## Nc1nc2ccccc2[nH]1
[1]
  outcome: inactive
[2]
  outcome: inactive
[3]
  outcome: inactive
[4]
  outcome: inactive
[5]
  outcome: inactive
[6]
  outcome: inactive
[7]
  outcome: inactive
[8]
  outcome: inactive
[9]
  outcome: inactive
[10]
  outcome: inactive

## CCCCCCCCc1ccc(Nc2ccc(CCCCCCCC)cc2)cc1
[1]
  outcome: inactive
[2]
  outcome: inactive
[3]
  outcome: inactive
[4]
  outcome: inactive
[5]
  outcome: inactive
[6]
  outcome: inactive
[7]
  outcome: inactive
[8]
  outcome: inactive
[10]
  outcome: inactive

## CC(C)(C)C(=O)C=Cc1ccc(Cl)cc1
[1]
  AC50: 10 µM (active)
[2]
  outcome: inactive
[3]
  AC50: 24.9 µM (active)
[4]
  AC50: 132 µM (active)
[5]
  AC50: 148 µM (active)
[6]
  AC50: 26.3 µM (active)
[7]
  AC50: 23.6 µM (active)
[8]
  AC50: 34.3 µM (active)
[9]
  AC50: 34 µM (active)
[10]
  outcome: inactive

## CO[Si](CCC1CCC2OC2C1)(OC)OC (stereo not drawn)
[1]
  outcome: inactive
[2]
  outcome: inactive
[3]
  outcome: inactive
[4]
  outcome: inactive
[5]
  outcome: inactive
[6]
  outcome: inactive
[7]
  outcome: inactive
[8]
  outcome: inactive
[9]
  outcome: inactive
[10]
  outcome: inactive

## COC(=O)C1=C(C)NC(C)=C(C(=O)OCC(C)C)C1c1ccccc1[N+](=O)[O-] (stereo not drawn)
[1]
  outcome: inactive
[2]
  outcome: inactive
[3]
  AC50: 11.1 µM (active)
[4]
  outcome: inactive
[5]
  outcome: inactive
[6]
  AC50: 18 µM (active)
[7]
  outcome: inactive
[9]
  outcome: inactive
[10]
  outcome: inactive

## COCC(C)N (stereo not drawn)
[1]
  outcome: inactive
[2]
  outcome: inactive
[3]
  outcome: inactive
[4]
  outcome: inactive
[5]
  outcome: inactive
[6]
  outcome: inactive
[7]
  outcome: inactive
[8]
  outcome: inactive
[10]
  outcome: inactive

## CCOC(=O)[C@H](C)O
[1]
  outcome: inactive
[2]
  outcome: inactive
[3]
  outcome: inactive
[4]
  outcome: inactive
[5]
  outcome: inactive
[6]
  outcome: inactive
[7]
  outcome: inactive
[8]
  outcome: inactive
[9]
  outcome: inactive
[10]
  outcome: inactive

## Cc1cc(O)c(Cl)c(C)c1Cl
[1]
  outcome: inactive
[2]
  outcome: inactive
[3]
  outcome: inactive
[4]
  outcome: inactive
[5]
  outcome: inactive
[6]
  outcome: inactive
[7]
  outcome: inactive
[9]
  outcome: inactive
[10]
  outcome: inactive

## CC=CCO
[1]
  outcome: inactive
[2]
  outcome: inactive
[3]
  outcome: inactive
[4]
  outcome: inactive
[5]
  outcome: inactive
[6]
  outcome: inactive
[7]
  outcome: inactive
[8]
  outcome: inactive
[9]
  outcome: inactive
[10]
  outcome: inactive

## CCN(CCC#N)c1ccc(N=Nc2c(Cl)cc([N+](=O)[O-])cc2Cl)cc1
[1]
  outcome: inactive
[2]
  outcome: inactive
[3]
  outcome: inactive
[4]
  outcome: inactive
[5]
  outcome: inactive
[6]
  AC50: 43.3 µM (active)
[7]
  outcome: inactive
[9]
  outcome: inactive
[10]
  outcome: inactive

## CC(C)(C)c1ccc(-c2ccc(C(C)(C)C)cc2)cc1
[1]
  outcome: inactive
[2]
  outcome: inactive
[3]
  outcome: inactive
[4]
  outcome: inactive
[5]
  outcome: inactive
[6]
  outcome: inactive
[7]
  outcome: inactive
[10]
  outcome: inactive

## CC=C1CC2C=CC1C2 (stereo not drawn)
[1]
  outcome: inactive
[2]
  outcome: inactive
[3]
  outcome: inactive
[4]
  outcome: inactive
[5]
  outcome: inactive
[7]
  outcome: inactive
[8]
  outcome: inactive
[9]
  AC50: 87.6 µM (active)
[10]
  outcome: inactive

## CC(=O)CC(N)=O
[1]
  outcome: inactive
[2]
  outcome: inactive
[3]
  outcome: inactive
[4]
  outcome: inactive
[5]
  outcome: inactive
[7]
  outcome: inactive
[8]
  outcome: inactive
[9]
  outcome: inactive

## COC(F)(F)C(F)(C(F)(F)F)C(F)(F)F
[1]
  outcome: inactive
[2]
  outcome: inactive
[3]
  outcome: inactive
[4]
  outcome: inactive
[5]
  outcome: inactive
[6]
  outcome: inactive
[7]
  outcome: inactive
[8]
  outcome: inactive
[9]
  outcome: inactive
[10]
  outcome: inactive

## CCCCCC/C=C\CCCCCCCC(=O)O
[1]
  outcome: inactive
[2]
  outcome: inactive
[3]
  outcome: inactive
[4]
  outcome: inactive
[5]
  outcome: inactive
[6]
  outcome: inactive
[7]
  outcome: inactive
[8]
  outcome: inactive
[9]
  outcome: inactive
[10]
  outcome: inactive

## C=C(C)C(=O)OCCO
[1]
  outcome: inactive
[2]
  outcome: inactive
[3]
  outcome: inactive
[4]
  outcome: inactive
[5]
  outcome: inactive
[6]
  outcome: inactive
[7]
  outcome: inactive
[8]
  outcome: inactive
[9]
  outcome: inactive
[10]
  outcome: inactive

## CC(C)C(=O)C(C)C
[1]
  outcome: inactive
[2]
  outcome: inactive
[3]
  outcome: inactive
[4]
  outcome: inactive
[5]
  outcome: inactive
[6]
  outcome: inactive
[7]
  outcome: inactive
[8]
  AC50: 68.7 µM (active)
[9]
  outcome: inactive
[10]
  outcome: inactive

## CC(C)(c1cc(Br)c(OCCO)c(Br)c1)c1cc(Br)c(OCCO)c(Br)c1
[1]
  AC50: 7.14 µM (active)
[2]
  AC50: 44.2 µM (active)
[3]
  AC50: 7 µM (active)
[4]
  AC50: 22.9 µM (active)
[5]
  outcome: inactive
[6]
  AC50: 6.89 µM (active)
[7]
  AC50: 42.2 µM (active)
[8]
  AC50: 21.5 µM (active)
[9]
  AC50: 18.4 µM (active)
[10]
  outcome: inactive

## O=[N+]([O-])C1(Br)COCOC1
[1]
  outcome: inactive
[2]
  outcome: inactive
[3]
  AC50: 52.5 µM (active)
[4]
  outcome: inactive
[5]
  outcome: inactive
[6]
  outcome: inactive
[7]
  outcome: inactive
[8]
  AC50: 58.8 µM (active)
[9]
  outcome: inactive
[10]
  outcome: inactive

## CC=CC(F)(F)C(F)(F)C(F)(F)F
[1]
  outcome: inactive
[2]
  outcome: inactive
[3]
  outcome: inactive
[4]
  outcome: inactive
[5]
  outcome: inactive
[6]
  outcome: inactive
[7]
  outcome: inactive
[8]
  outcome: inactive
[9]
  outcome: inactive
[10]
  outcome: inactive

## C=COCCCC
[1]
  outcome: inactive
[2]
  outcome: inactive
[3]
  outcome: inactive
[4]
  outcome: inactive
[5]
  outcome: inactive
[6]
  outcome: inactive
[7]
  outcome: inactive
[9]
  outcome: inactive
[10]
  outcome: inactive

## COC(=O)/C=C/C(C)=C\C=C\C(C)=C\C=C\C=C(C)\C=C\C=C(C)\C=C\C(=O)O
[1]
  outcome: inactive
[2]
  outcome: inactive
[3]
  outcome: inactive
[4]
  outcome: inactive
[5]
  outcome: inactive
[6]
  outcome: inactive
[7]
  outcome: inactive
[8]
  outcome: inactive
[9]
  outcome: inactive
[10]
  outcome: inactive
